Results as given in the supplement of paper PMC6555819.

system: LXRa:RXRa (NR concentration 270 nM, RXRa partner concentration 90 nM); assay: PBM binding z-score (relative to random genomic background probes); higher = stronger binding; sequences stand for … in GC…GCGATTGACAGCGTAGAATGAAGG
In short: (§1)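 Regression normalization was applied to scanned fluorescence from custom Agilent 4×180K protein-binding microarrays. Before scanning, arrays were incubated 1 h with ligand-free nuclear receptor dimers, and binding was detected with antibodies against each partner (one per run). Binding z-scores use the random background probes as reference.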

Going from TCGAGTAGGTTAGGGGCATGCAGAATGGCGTCGA to TCATATAGGTGAAGGTGAAAGTCGAACGATATGA, the PBM binding z-score rises from 0.125 to 0.703.

Going from GCGACCGGGGCAAAGCAGGTTACCATAAGGTTGG to CAGACTGGGGCAAGGTTACCATAACGCACAGCCA, the PBM binding z-score rises from 0.812 to 1.05.

Going from CCTAGTTGGTCTAGGTCACACACGCTATAGGTAC to ATATGTAGGTTATCGGGTCATTCCGTTTGCGCAT, the PBM binding z-score rises from 1.66 to 3.17.

First: CCTAACAGGCCAATCTGGGTCACTCAAGGCTTGA
Second: CCTAGCAGGCCAGGGTCACTCGAGCATTTCGCTT
The PBM binding z-score of the first is higher: 1.75 for the first, 1.62 for the second.

First: CAAACTAGGTCGCGAAAGGTCAAAGTCGAATGAC
Second: ACTAGTTGGTCAGCCGAGGTCACACACAATTCGG
The PBM binding z-score of the first is higher: 6.45 for the first, 3 for the second.

First: TCTTGTAGATCAATAGAGATTAAGAAAGTGCGCT
Second: ACTAGTTGGTCAGCTGAGGTCAGACACAATTCGG
The PBM binding z-score of the first is lower: 0.252 for the first, 1.65 for the second.

Compared with AGAACGAGGGCACGCTGAGTTGATAGAAGAGTAG, ACTCGGAGGCCAAAGGTCAGAGCTACGCCAGTGA is higher in PBM binding z-score: 0.362 for the first, 4.5 for the second.

Going from TATACAGCGTCAAAGGCCAGAGTACGAATGTCGA to AGAACGAGGGCACGCTTAGTTGATAGCAGAGTAG, the PBM binding z-score rises from -0.473 to 0.538.

First: GCTTACGGGTCAAAGCTTATAGCATGAATAGAAT
Second: TGTCAAAGTTCAAAGGTAACATAAGTATCCACAC
The PBM binding z-score of the first is lower: 3.79 for the first, 6.45 for the second.

Going from AGTCAAAGTTCATCTAGGTACCGTAAGATATGCT to CCTAGTTGGTCAAGGTCACACAAGCTATAGGTAC, the PBM binding z-score falls from 6.25 to 3.95.

Going from ATATGTAGGTTATCGGGACATTCAGTTTGCGCAT to CCTCACGGGTCAAGGTTATAGCACGGGTGGTACG, the PBM binding z-score rises from 0.813 to 3.42.

First: TCATATTGGTAAACAGGTGAAAGTCCGTAAGTTA
Second: CTCGAAAGGTCGGTCGAGGTGAGTATACGGATAA
The PBM binding z-score of the first is lower: 0.929 for the first, 1.82 for the second.

Compared with CGTCCAAGGTCATAGGAGGTCAGTTAAGACAGAT, GATACAGGGTCAGCTAGAGGCCAGAGTTTGGAAA is lower in PBM binding z-score: 7.74 for the first, 2.73 for the second.

Compared with GCTAGTTGGTCAGTAAAAGGTCACACATCGGTCG, TCATATAGGTAAAAGGTGGAAGTCGGTGTGGTAA is lower in PBM binding z-score: 4.12 for the first, 0.974 for the second.

Going from GCAGACAGGTGAAACGCAGGAAACTCAGGGTGGC to CCTGCTAGATCAATGGTCAGCTAAAGCAGCTCGC, the PBM binding z-score falls from -0.226 to -0.902.

First: GTACCAGGGTGAATAGGTCGTTGATGAGTAGGCG
Second: TCATATAGGTCAATGCTAGGTGAAAGTCCGATCT
The PBM binding z-score of the first is lower: 0.813 for the first, 4.7 for the second.

First: GCTAGCTGGCCATTTGGGTCACTCAATGACGGGC
Second: TCATATAGGTAAACGTGAAAGTCGAACGATATGA
The PBM binding z-score of the first is lower: -0.387 for the first, 0.332 for the second.

Compared with CAAACTAGGTCAAAGGTCTAAGTCGAGCCAACCA, GCTTACGGGTCATAGGTTATAGCATGAATAGAAT is lower in PBM binding z-score: 4.37 for the first, 4.32 for the second.

Compared with CAAACTAGGTCACGAAAGGTCAAAGACGAATGAC, CGTCCCAGGTCAATGCTAGGTCAGTGAAAGCATT is lower in PBM binding z-score: 8.07 for the first, 4.18 for the second.

Compared with TCTCGGAGGACACGAACGGTCAGAGCTCGACATC, CCGACTGGGGCATAATGTTACCATAAGCCAGCCC is lower in PBM binding z-score: 0.398 for the first, -0.333 for the second.

system: LXRa homodimer (NR concentration 270 nM); assay: as above
In short: as §1

Compared with TCGAGTAGGTTAGGGGCATGCAGAATGGCGTCGA, TCATATAGGTGAAGGTGAAAGTCGAACGATATGA is lower in PBM binding z-score: -0.474 for the first, -0.543 for the second.

Compared with GCGACCGGGGCAAAGCAGGTTACCATAAGGTTGG, CAGACTGGGGCAAGGTTACCATAACGCACAGCCA is higher in PBM binding z-score: -0.366 for the first, -0.312 for the second.

Going from CCTAGTTGGTCTAGGTCACACACGCTATAGGTAC to ATATGTAGGTTATCGGGTCATTCCGTTTGCGCAT, the PBM binding z-score rises from 1.3 to 1.85.

Compared with CCTAACAGGCCAATCTGGGTCACTCAAGGCTTGA, CCTAGCAGGCCAGGGTCACTCGAGCATTTCGCTT is lower in PBM binding z-score: 0.16 for the first, -0.424 for the second.

Going from CAAACTAGGTCGCGAAAGGTCAAAGTCGAATGAC to ACTAGTTGGTCAGCCGAGGTCACACACAATTCGG, the PBM binding z-score falls from 5.69 to 2.4.

First: TCTTGTAGATCAATAGAGATTAAGAAAGTGCGCT
Second: ACTAGTTGGTCAGCTGAGGTCAGACACAATTCGG
The PBM binding z-score of the first is lower: -0.543 for the first, 1.19 for the second.

First: AGAACGAGGGCACGCTGAGTTGATAGAAGAGTAG
Second: ACTCGGAGGCCAAAGGTCAGAGCTACGCCAGTGA
The PBM binding z-score of the first is lower: -0.441 for the first, 1.02 for the second.

First: TATACAGCGTCAAAGGCCAGAGTACGAATGTCGA
Second: AGAACGAGGGCACGCTTAGTTGATAGCAGAGTAG
The PBM binding z-score of the first is lower: -0.358 for the first, -0.173 for the second.

First: GCTTACGGGTCAAAGCTTATAGCATGAATAGAAT
Second: TGTCAAAGTTCAAAGGTAACATAAGTATCCACAC
The PBM binding z-score of the first is lower: -0.13 for the first, 4.6 for the second.

Going from AGTCAAAGTTCATCTAGGTACCGTAAGATATGCT to CCTAGTTGGTCAAGGTCACACAAGCTATAGGTAC, the PBM binding z-score falls from 5.57 to 1.98.

First: ATATGTAGGTTATCGGGACATTCAGTTTGCGCAT
Second: CCTCACGGGTCAAGGTTATAGCACGGGTGGTACG
The PBM binding z-score of the first is higher: 0.715 for the first, 0.0967 for the second.

Going from TCATATTGGTAAACAGGTGAAAGTCCGTAAGTTA to CTCGAAAGGTCGGTCGAGGTGAGTATACGGATAA, the PBM binding z-score falls from 0.49 to -0.49.

Compared with CGTCCAAGGTCATAGGAGGTCAGTTAAGACAGAT, GATACAGGGTCAGCTAGAGGCCAGAGTTTGGAAA is lower in PBM binding z-score: 5.66 for the first, -0.116 for the second.

Compared with GCTAGTTGGTCAGTAAAAGGTCACACATCGGTCG, TCATATAGGTAAAAGGTGGAAGTCGGTGTGGTAA is lower in PBM binding z-score: 4.59 for the first, 0.29 for the second.

Going from GCAGACAGGTGAAACGCAGGAAACTCAGGGTGGC to CCTGCTAGATCAATGGTCAGCTAAAGCAGCTCGC, the PBM binding z-score falls from -0.695 to -0.811.

First: GTACCAGGGTGAATAGGTCGTTGATGAGTAGGCG
Second: TCATATAGGTCAATGCTAGGTGAAAGTCCGATCT
The PBM binding z-score of the first is lower: -0.254 for the first, 1.51 for the second.

Compared with GCTAGCTGGCCATTTGGGTCACTCAATGACGGGC, TCATATAGGTAAACGTGAAAGTCGAACGATATGA is higher in PBM binding z-score: -0.995 for the first, -0.204 for the second.

Compared with CAAACTAGGTCAAAGGTCTAAGTCGAGCCAACCA, GCTTACGGGTCATAGGTTATAGCATGAATAGAAT is lower in PBM binding z-score: 0.54 for the first, 0.326 for the second.

Compared with CAAACTAGGTCACGAAAGGTCAAAGACGAATGAC, CGTCCCAGGTCAATGCTAGGTCAGTGAAAGCATT is lower in PBM binding z-score: 7.51 for the first, 2.32 for the second.

Going from TCTCGGAGGACACGAACGGTCAGAGCTCGACATC to CCGACTGGGGCATAATGTTACCATAAGCCAGCCC, the PBM binding z-score falls from 0.0467 to -0.335.
